# Laboratory results as given in PubChem BioAssay (EPA / NIEHS).
# Records with an inconclusive call do not appear. The source made the active and inactive calls. Rule for the calls: active = hit-call score of the fitted dose curve at least 0.9, where 1 is the maximum; inconclusive = response in the unintended direction; inactive = score below 0.9.
# Target: Peroxisome proliferator-activated receptor gamma (Homo sapiens) (UniProt P37231)
# Test: OT_PPARg_PPARgSRC1_0480: Odyssey Thera (OT) 8-hour Protein-Complementation Assay for Peroxisome Proliferator-activated Receptor Gamma / SRC-1 Co-activator (AID 2283387);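 note: nuclear to cytoplasmic split Venus YFP fluorescence ratio reporting PPARg SRC-1 interaction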
# Method: OT_PPARg_PPARgSRC1_0480 is a cell-based assay that uses HEK293T, a human kidney cell line, with measurements taken at 8 hours after chemical dosing in a 384-well plate.OT_PPARg_PPARgSRC1_0480 is one of one assay component(s) measured or calculated from the OT_PPARg_PPARgSRC1_0480 assay. It is designed to make measurements of protein fragment complementation, a form of binding reporter, as detected with fluorescence intensity signals by Protein-fragment Complementation technology.Data from the assay component OT_PPARg_PPARgSRC1_0480 was analyzed into 1 assay endpoint. This assay endpoint, OT_PPARg_PPARgSRC1_0480, was analyzed in the positive analysis fitting direction relative to DMSO as the negative control and baseline of activity. Using a type of binding reporter, measures of receptor for gain-of-signal activity can be used to understand the binding at the pathway-level as they relate to the gene PPARG. Furthermore, this assay endpoint can be referred to as a primary readout, because the performed assay has only produced 1 assay endpoint. To generalize the intended target to other relatable targets, this assay endpoint is annotated to the nuclear receptor intended target family, where the subfamily is non-steroidal.
# The OT PPARg/SRC-1 assay assessed receptor-chemical interactions using a rapidly maturing, intensely fluorescent mutant of YFP known as Venus, rationally dissected into two separate fragments. The fragments were obtained as follows: first, fragments coding for YFP1 and YFP2 (corresponding to amino acid residues 1-158 and 159-239 of the full length YFP, respectively) were generated by oligonucleotide synthesis (Blue Heron Biotechnology), and then PCR mutagenesis was used to generate the mutant fragments IFP1 and IFP2. Fusion constructs were transfected into HEK293T cells with a (Gly4Ser)2 linker between the PPARg/SRC-1 and YFP fragment genes to facilitate complementation when interacting proteins bring fragments into close proximity. The construct is transiently transfected in HEK293T cells 48 hours prior to treatment with test compounds. Cells are seeded into optical quality 384-well poly-D-lysine coated plates in MEM alpha medium (Invitrogen) supplemented with 10 percent FBS (Gemini Bio-Products) 1 percent penicillin and 1 percent streptomycin, and grown in 37C incubator equilibrated to 5 percent CO2. Cells are allowed to adhere for 24 hours prior to treatment with compounds of interest or controls for 8 hours. Cells are fixed in 4 percent formaldehyde and stained with Draq5 (BioStatus) to identify cells and subcellular compartment boundaries prior to signal detection. 8 Images per well were acquired on an Evotec Opera at 2 wavelengths (488 and 635nm), and the ratio of fluorescence in the nucleus relative to fluorescence in the cytoplasm (N/C Ratio) in the 488nm channel was calculated for a minimum of 350 cells per image.
# Sequence of Peroxisome proliferator-activated receptor gamma (Homo sapiens) (P37231 whole entry, looked up): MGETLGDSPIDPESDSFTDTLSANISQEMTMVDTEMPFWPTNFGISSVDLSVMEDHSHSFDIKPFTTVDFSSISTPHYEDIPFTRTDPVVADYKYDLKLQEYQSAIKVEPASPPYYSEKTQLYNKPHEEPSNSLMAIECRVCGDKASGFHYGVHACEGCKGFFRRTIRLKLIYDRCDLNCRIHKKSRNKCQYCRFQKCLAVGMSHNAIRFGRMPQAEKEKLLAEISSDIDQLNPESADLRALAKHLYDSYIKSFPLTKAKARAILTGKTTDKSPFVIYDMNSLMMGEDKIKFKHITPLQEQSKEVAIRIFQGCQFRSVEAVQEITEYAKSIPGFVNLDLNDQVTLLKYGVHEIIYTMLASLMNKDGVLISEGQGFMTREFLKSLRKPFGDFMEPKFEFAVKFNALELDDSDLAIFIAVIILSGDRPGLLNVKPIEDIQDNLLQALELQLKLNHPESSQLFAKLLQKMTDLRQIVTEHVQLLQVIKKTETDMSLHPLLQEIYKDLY
row,SMILES,outcome
1,CCCCOC(=O)[C@@H](C)Oc1ccc(Oc2ccc(C#N)cc2F)cc1,inactive
2,CCOP(=S)(OCC)Oc1ccc2c(C)c(Cl)c(=O)oc2c1,inactive
3,CSC1=N[C@@](C)(c2ccccc2)C(=O)N1Nc1ccccc1,inactive
4,CCCOCC(=Nc1ccc(Cl)cc1C(F)(F)F)n1ccnc1,inactive
5,CN(C)C(=O)Nc1cccc(C(F)(F)F)c1,inactive
6,CCOP(=S)(Oc1cnc(C(C)(C)C)nc1)OC(C)C (stereo not given),inactive
7,CCNc1nc(Cl)nc(NC(C)(C)C#N)n1,inactive
8,CNC(=O)ON=C(SC)C(=O)N(C)C,inactive
9,CN1COCN(Cc2cnc(Cl)s2)C1=N[N+](=O)[O-],inactive
10,CCc1cnc(C2=NC(C)(C(C)C)C(=O)N2)c(C(=O)O)c1 (stereo not given),inactive
11,CC(=NC#N)N(C)Cc1ccc(Cl)nc1,inactive
12,CN(C)NC(=O)CCC(=O)O,inactive
13,C[N+]1(C)CCCCC1,inactive
14,COP(=O)(OC)OC(Br)C(Cl)(Cl)Br (stereo not given),inactive
15,N#CSCSC#N,inactive
16,CC(Oc1cccc(Cl)c1)C(=O)O (stereo not given),inactive
17,CN(C)[C@@H]1C(=O)C(C(N)=O)=C(O)[C@@]2(O)C(=O)C3=C(O)c4c(O)cccc4[C@@](C)(O)[C@H]3[C@H](O)[C@@H]12,inactive
18,C=C(C)[C@H]1Cc2c(ccc3c2O[C@@H]2COc4cc(OC)c(OC)cc4[C@@H]2C3=O)O1,inactive
19,CCCCN(CC)c1c([N+](=O)[O-])cc(C(F)(F)F)cc1[N+](=O)[O-],inactive
20,CCC(=NOC/C=C/Cl)C1=C(O)CC(C2CCOCC2)CC1=O (stereo not given),inactive

row,SMILES,outcome
1,CCCCOC(=O)c1ccccc1C(=O)O,inactive
2,CCCSP(=O)(OCC)SCCC,inactive
3,CCOP(=S)(OCC)Oc1ccc([N+](=O)[O-])cc1,inactive
4,CCOP(=S)(OCC)OC(Cl)C(Cl)(Cl)Cl (stereo not given),inactive
5,COc1cccc(C(=O)NN(C(=O)c2cc(C)cc(C)c2)C(C)(C)C)c1C,inactive
6,C#CCC1=C(C)C(OC(=O)C2C(C=C(C)C)C2(C)C)CC1=O (stereo not given),inactive
7,CCOC(=O)COc1cc(-c2nn(C)c(OC(F)F)c2Cl)c(F)cc1Cl,inactive
8,CC(COc1ccc(Oc2ccccc2)cc1)Oc1ccccn1 (stereo not given),inactive
9,CCC(=O)Nc1ccc(Cl)c(Cl)c1,inactive
10,CCOC(=O)CC(SP(=O)(OC)OC)C(=O)OCC (stereo not given),inactive
11,CCOP(=S)(OCC)Oc1cc(C)nc(C(C)C)n1,inactive
12,CCOP(=O)(NC(C)C)Oc1ccc(SC)c(C)c1 (stereo not given),inactive
13,CCOP(=O)(SC(C)CC)N1CCSC1=O (stereo not given),inactive
14,CC(C)=CC1C(C(=O)OCN2C(=O)C3=C(CCCC3)C2=O)C1(C)C (stereo not given),inactive
15,COP(=O)(OC)C(O)C(Cl)(Cl)Cl (stereo not given),inactive
16,O=C(O)c1cc(Oc2ccc(C(F)(F)F)cc2Cl)ccc1[N+](=O)[O-],inactive
17,CON=C(C(=O)OC)c1ccccc1CON=C(C)c1cccc(C(F)(F)F)c1,inactive
18,CCOP(=O)(OCC)Oc1cc(C)nc(C(C)C)n1,inactive
19,CC(C)[C@H](C(=O)O[C@H](C#N)c1cccc(Oc2ccccc2)c1)c1ccc(Cl)cc1,inactive
20,CSc1nc(NC(C)C)nc(NC(C)C)n1,inactive
